# High-throughput results deposited in PubChem BioAssay by National Center for Advancing Translational Sciences (NCATS).
# Pf Dd2 growth – qHTS Primary assay for Inhibitors of Plasmodium falciparum Dd2 growth in vitro; P. falciparum Dd2 growth, SYBR Green, 72 h; Potency, µM (top dose mostly 28.9 µM), hits mostly inhibitors; 120,000 compounds, 4.3% hits; AID 1347417, 2020; active means well fitted inhibition curve with a large enough effect; further: nearly all actives have a fitted effect of over 65% in size
#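 Readout: SYBR Green fluorescence, 485 nm excitation, 535 nm emission, after ~16 h lysis at 37C. Before that, Dd2-infected red cells (2.5% hematocrit) grew 72 h with compound, 29 uM top final concentration.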
# Numbers stand for hits; i = inactive; ! = not confirmed by another sample; [ ] = remark or other dose. The entries come from a sample that favours hits as a whole.
SMILES,Pf Dd2 growth
CC1(C)[C@H](Cc2cc(CC3CCCCC3)on2)C[C@@H]1NC(=O)c1ccco1,5.01µM
Cc1noc([C@@H]2CN(C(=O)c3occc3C)C[C@H]2CO)n1,i
CCc1ocnc1C(=O)N1C[C@H]2OC(=O)N(CCCN3CCOCC3)[C@H]2C1,i
COCc1cc(C[C@@H]2C[C@H](NCc3cccnc3)C2(C)C)no1,i
CCN(C(=O)CSc1nc(-c2ccc(C(C)C)cc2)no1)c1ccccc1,1.12µM
CCOc1ccc(C2Cn3nnc(-c4nc(-c5cccc(C)c5)no4)c3CO2)cc1 (centres undefined),i
O=C(CCC[C@@H]1[C@H]2CCCN3CCC[C@@H](CN1Cc1cccnc1)[C@@H]23)N1CCN(C2CCCC2)CC1,i
O=C(CCCc1nc(-c2ccncc2)no1)N1CCCC2(CCNCC2)CC1,i
COc1ccccc1C(=O)N1CCCC(CN2CCC(C)CC2)CC1 (centres undefined),i
Cc1cccnc1CN(C)c1cc(C2CC(O)C2)ncn1 (centres undefined),i
CC1CCN(CC2CCCNCC2)CC1 (centres undefined),i
Cn1cc(-c2ccc(O)c(F)c2)c2nc(CN3CCOCC3)cn2c1=O,i
Fc1cccc(CN2CCCC3(CCN(c4cnccn4)C3)C2)c1F (centres undefined),i
O=C1C(N2CCN(Cc3ccc[nH]3)CC2)CCN1Cc1ccccn1 (centres undefined),i
COc1ccc(F)c(F)c1CN1CCC2(CCNCC2)C1,i
O=c1cc(-c2ccccc2)c2ccc3c(c2o1)CN(Cc1ccccc1)CO3,1µM
Cc1ccc(C)c(CN2CCC(CNC(=O)Cn3ncc4c([nH]c5ccccc54)c3=O)CC2)c1,i
Cc1cccc(CNC(=O)[C@@H]2COCC(=O)N2Cc2ccc(F)cc2)c1,i
O=C(c1scc2c1OCCO2)N1CCCC(N2CCN(c3cccc(Cl)c3)CC2)C1 (centres undefined),i
CN1CCN(c2nc3c(c(=O)[nH]2)CCN(Cc2ccccc2Cl)CC3)CC1,i[5.79 µM]
Cc1ccc(S(=O)(=O)Nc2ccc3c(c2)CN(Cc2ccccc2)C(=O)CO3)cc1,i
CCNC(=O)N1CC[C@@H](CC(=O)O)[C@@H](CC2=NCCc3ccc(C(C)(C)C)cc32)C1,i
O=C(Cn1nc2c(cc1=O)CCCCC2)NC1CCCc2c1[nH]c1ccccc21 (centres undefined),i
O=C1OCC2(CCN(Cc3ccccc3O)C2)N1Cc1ccccc1 (centres undefined),10µM
Cc1noc(C)c1-c1cc2c(c(-c3ccccc3)c1)C(=O)N(C)C2,i
SMILES,Pf Dd2 growth
O=C(NCc1cccnc1)C1CCc2nnc(-c3ccc(Cl)nc3)n21 (centres undefined),i
COc1ccc(CCNC(=O)CN2C(=O)NC3(CCC(C)CC3)C2=O)cc1OC (centres undefined),i
COC(=O)c1ccccc1C(=O)N1CCCC(N2CCN(c3ccc(F)cc3)CC2)C1 (centres undefined),i
Cc1ccc(NCc2cccn2-c2nnc(N3CCC(C(=O)NC(C)C)CC3)s2)cc1,i
COc1cccc(-c2nnc(SCC(=O)N(C)C3CCCCC3)o2)c1,i
COc1ccc(CC(=O)N2CCc3cc(OC)c(OC)cc3C2COc2ccc(OC)cc2)cc1 (centres undefined),7.9µM
COc1ccc(CNc2cc(Cl)nc3ccnn23)cc1,i
CN1C(=O)CO[C@H](c2ccc(NC(=O)CCc3ccccc3)cc2)[C@H]1CO,i
COCCNC(=O)[C@@H]1C[C@@H](O)CN1C1CCN(C(=O)c2ccc(C(C)C)cc2)CC1,i
COc1ccc(C2C(C(=O)Nc3ccccc3)=C(C)Nc3nc(SCC(=O)c4ccc(C)cc4)nn32)cc1 (centres undefined),i
CNc1nc(C(=O)N2C[C@@H](C(=O)O)[C@H](c3ccc4c(c3)OCO4)C2)cs1,i
O=C1CCN(C(=O)c2cccnc2)CCCC(C(=O)N2CCN(Cc3ccccc3F)CC2)CCN1 (centres undefined),i
O=C1NCN(Cc2ccc(Cl)cc2)C12CCN(Cc1ccncc1)CC2,i
O=C(Nc1ccccc1)N[C@H]1[C@H](O)[C@@H](N2CCC(Cc3ccccc3)CC2)[C@@H]2OC[C@H]1O2,i
Cc1cccc(-c2nocc2CCC(=O)NCc2ccccc2F)c1,i
CC(C)(C)OC(=O)N1CCC(c2c(C(=O)N3CCN(c4ccc(Cl)cc4)CC3)cnn2-c2ccc(F)cc2F)CC1,11µM
Cc1ccc(C(=O)N2CCc3nc(C4CC4)nc(-c4ccc(Cl)cc4)c3CC2)cc1,i
COc1ccc(-c2cc(-c3ccncc3)cn3cncc23)cc1,10µM
Cc1c(C)n(Cc2ccccc2)c2ccc(C(=O)NCc3ccco3)cc12,7.08µM
O=C(c1ccccc1F)N1CCC2(C1)C(=NC1CCCC1)NC(=O)N2c1cccnc1 (centres undefined),i
CCn1cc(C(=O)NCc2ccc(C)cc2)c(=O)c2cc(S(=O)(=O)N3CCC(C)CC3)ccc21,i
COCCNC(=O)C1(C)CN(Cc2ccccc2)Cc2ccc(Nc3ccccc3)nc21 (centres undefined),i
CC(C)(C)c1nc(C(=O)NCCc2ccc(Cl)cc2)n2ccncc12,2.24µM
COc1ccc(C(=O)N2CCC[C@H]2c2nc(-c3ccc(OC)c(OC)c3)no2)cc1F,i
CC(C)C(NS(=O)(=O)c1cccc2cccnc12)C(=O)Nc1ccc(OC(F)(F)F)cc1 (centres undefined),10µM
SMILES,Pf Dd2 growth
Cc1nn2c(c1-c1ccccc1C(C)C)N(Cc1cccc(C(=O)O)c1)CCC2,4.5µM
COc1ccc(CN2COc3ccc4c(-c5ccccc5)cc(=O)oc4c3C2)cc1,1.1µM
CC(C)C[C@@H]1N[C@H](C(=O)NCc2ccccc2)Cc2c[nH]c3cccc1c23,i
O=C1Nc2ccccc2CC12CN(Cc1cscn1)C2,i
Cc1nnc2n1CCC(NC(=O)c1cc(C3CC3)[nH]n1)CC2 (centres undefined),i
O=S(=O)(C1CC1)N1CCC(n2cnnc2-c2ccccc2)CC1,i
C[S+](=O)([O-])N1CC2(Cc3ccccc31)CN([S+](=O)([O-])c1cccs1)C2,i
Cc1ccc(C)c(N2CCN(C(=O)c3cc(C)nc4c3c(C)nn4-c3ccccc3)CC2)c1,8.9µM
COc1ccc(Cn2c(C3CCN(C(=O)c4c(F)cccc4F)CC3)n[nH]c2=O)cc1,i
Cc1cccc(-c2ccccc2CN)c1,10µM
COc1cccc(CN2C(=O)C3(SCC(=O)N3c3ccc(F)cc3)c3ccccc32)c1 (centres undefined),i
CC(=O)Nc1ccc(C2(C(=O)NCc3ccc4c(c3)OCO4)CCC2)cc1,i
O=C(Nc1ccc(-c2nnc3n2CCCC3)cc1)c1cccc(Cl)c1,i
Cc1cc(OCCN2CCOCC2)c(C)c2c1CC[C@@H]([C@H](C)C(=O)N1CCCCC1)C2,11µM
CN(Cc1ccccc1)C(=O)C[C@@H]1CCNC[C@@H]1Cc1cc(-c2ccccc2)on1,5.01µM
O=C(c1ccc(OC2CCN(C(=O)c3ccsc3)CC2)nc1)N1CCOCC1,i
Cc1cc(C)n2nc(CC(=O)NCc3cc(-c4ccco4)on3)nc2n1,i
O[C@@H]1C[C@@H](c2nc(-c3ccccc3)no2)N(Cc2ccncc2)C1,i
CCN1c2cc(C(=O)Nc3cccc(Cl)c3)ccc2C(=O)N2CCCC21 (centres undefined),i
COc1ccc(C(=O)N[C@H]2CO[C@H]3[C@@H]2OC[C@H]3OCC(N)=O)cc1,i
COCCNc1ncccc1-c1noc([C@@H]2CCCN2Cc2cc(OC)c(OC)c(OC)c2)n1,i
CCOc1ccc(CNC(=O)c2[nH]c3ccccc3c2Sc2ccc(C)cc2)cc1,i
